These results are taken from the supplement of paper PMC6555819.

What all share (assay): PBM binding z-score (relative to random genomic background probes); higher = stronger binding; sequences stand for … in GC…GCGATTGACAGCGTAGAATGAAGG
In test [1] the test system is FXR:RXRa (NR concentration 270 nM, RXRa partner concentration 90 nM). In a few lines:
(§1)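 The probes on custom Agilent 4×180K protein-binding microarrays were double-stranded, with 34-nt variable regions bearing direct-repeat seeds, single-nucleotide variants, half-site ablations and random human genomic background sequences. Incubation lasted 1 h with ligand-free nuclear receptor dimers in PBS pH 7.4, 2% milk, 0.02% Triton X-100, 1 mM DTT, 0.2 mg/mL BSA and 0.4 mg/ml salmon testes DNA. Antibodies against each partner (one per run) detected bound dimers, and fluorescence scans were regression-normalized. Binding z-scores take the random background probes as reference.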

Test [2] deals with LXRa:RXRa (NR concentration 270 nM, RXRa partner concentration 90 nM). In outline:
as §1

For test [3], the system named is LXRa homodimer (NR concentration 270 nM). In a few lines:
as §1

Test [4] deals with LXRb:RXRa (NR concentration 270 nM, RXRa partner concentration 90 nM). In a few lines: as §1
For test [5], the system named is LXRb homodimer (NR concentration 270 nM). In outline:
as §1

In test [6] the test system is PPARa:RXRa (NR concentration 270 nM, RXRa partner concentration 90 nM). In outline: as §1
Test [7] relates to PPARg:RXRa (NR concentration 180 nM, RXRa partner concentration 90 nM). In a few lines:
as §1

Test [8] has as its system PPARg:RXRa 270nM:90nM, anti-RXR (NR concentration 270 nM, RXRa partner concentration 90 nM). In outline:
as §1

Test [9] deals with PPARg:RXRa 30nM:10nM, anti-RXR (NR concentration 30 nM, RXRa partner concentration 10 nM). In outline: as §1
In test [10] the test system is PPARg:RXRa 90nM:30nM, anti-RXR (NR concentration 90 nM, RXRa partner concentration 30 nM). In a few lines: as §1

Take CCTAGCAGGCCAATCTGTGTCACTCAAGGCTTGA: the PBM binding z-score in [1] was -0.0282; in [2], -0.198; in [3], -0.502; in [4], -0.335; in [5], -0.193; in test [6] it was 0.394. Also, the PBM binding z-score in test [7] is -0.0496; in [8] it was -0.118; in [9], -0.619; in test [10], -0.304.
TAACCTAGGTCATGCGGGCCAGTATAGTGTCGGC: the PBM binding z-score is 4.19 in test [1]; 4.46 in test [2]; 1.83 in [3]; 2.55 in [4]; -0.0591 in test [5]; 4.09 in test [6]. Also, the PBM binding z-score in test [7] stood at 4.16; in [8], 3.58; in test [9], 1.11; in test [10], 2.56.
As to AGTCAAAGCTCAGGACGAGGTAACGTAAAGCACG, the PBM binding z-score in [1] was -0.244; in test [2], -0.551; in test [3], -0.393; in [4], -0.561; in test [5], -0.87; in test [6], -0.301. Further, the PBM binding z-score was 0.722 in test [7], -0.305 in test [8], -0.133 in test [9] and -0.117 in [10].
With CATACAGGGTCAGCGAGGCCAGAGTAGGGACGGC, the PBM binding z-score is 5.13 in test [1]; 3.36 in test [2]; -0.392 in [3]; 2.27 in test [4]; -0.0459 in test [5]; 5 in [6]. The PBM binding z-score in test [7] turned out to be 4.21; in test [8] it was 3.65; in test [9] it was 0.828; in test [10] it was 2.12.
On to GCTTGTAGATCAAGGTTAAAAAAGACTAAGCTAA, for which the PBM binding z-score was 0.221 in test [1]; 1.35 in test [2]; -0.113 in test [3]; 0.828 in test [4]; -0.501 in [5]; 1.84 in [6]. For the same sequence, the PBM binding z-score in [7] came to 1.19; in test [8], 2.38; in test [9], 0.522; in test [10], 1.79.
Turning to ATTCAAAGTTCACTAGGTAACGTAAGATTCAGCT, the PBM binding z-score in [1] came to 4.73; in [2] it was 5.45; in [3] it was 4.42; in test [4] it was 3.08; in test [5] it was 1.71; in test [6], 4.44. For the same sequence, the PBM binding z-score in test [7] turned out to be 5.64; in test [8], 5.28; in [9], 2.03; in test [10], 4.25.
For the sequence CGTCCAAGGTCATAGGAGGTCAGTTAAGACAGAT, the PBM binding z-score in [1] was 7.74; in [2], 7.74; in [3] it was 5.66; in test [4] it was 6.32; in test [5] it was 1.11; in [6], 5.68. Further, the PBM binding z-score in test [7] was determined as 5.84; in test [8], 5.96; in [9], 2.29; in test [10], 4.5.
With AGAGACAGGTGAGTGAAGGTAACTCAGCTGGACG, the PBM binding z-score in test [1] is 0.542; in test [2] it was 0.207; in test [3], -0.174; in [4] it was 0.279; in test [5] it was 0.443; in test [6], 0.437. The PBM binding z-score in [7] was 0.497; in [8] it was 0.226; in test [9], 0.0896; in [10], 0.0651.
As for CCAGACAGGTGGAAGGTAACTCAGTCTGGTACGC, the PBM binding z-score in test [1] is -0.299; in [2], -0.335; in test [3], -0.385; in test [4] it was -0.402; in test [5], -0.752; in test [6] it was 0.13. Also, the PBM binding z-score was 0.719 in test [7], 1.5 in [8], -0.203 in [9] and 0.663 in test [10].
Turning to TCTTGTAGATCTAGCAGGTTAAGAAAGCCTGAGT, the PBM binding z-score was 0.335 in test [1]; 0.398 in test [2]; -0.285 in [3]; 0.453 in test [4]; -0.499 in [5]; 0.695 in [6]. The PBM binding z-score in [7] is -0.571; in [8], 1.22; in test [9], 2.48; in test [10], 1.86.
In the case of ATATGTAGGTTATCGGGTCATTCCGTTTGCGCAT, the PBM binding z-score in test [1] was 3.08; in [2] it was 3.17; in [3], 1.85; in test [4], 3.11; in test [5], 0.638; in test [6], 4.81. Also, the PBM binding z-score came to 6.78 in test [7], 5.92 in test [8], 3.37 in test [9] and 5.6 in [10].
With CCTACTGTGCCAAAGGTCATTGATTCCAATGCTC, the PBM binding z-score in test [1] was determined as 5.48; in test [2], 5.82; in test [3], 5.32; in test [4], 5.34; in test [5], 2.14; in test [6] it was 6.17. The PBM binding z-score in test [7] turned out to be 11.4; in [8] it was 9.67; in test [9], 9.47; in test [10], 10.3.
For ATCGAAAGGTCGAGGTGTGTATAGAGAAAGGGAA, the PBM binding z-score amounted to 3.92 in test [1]; 3.39 in [2]; 0.47 in test [3]; 2.82 in test [4]; 0.483 in test [5]; 4.43 in test [6]. The PBM binding z-score was 2.6 in test [7], 3.16 in [8], 1.2 in test [9] and 2.19 in test [10].
